Source: PubChem BioAssay (National Center for Advancing Translational Sciences (NCATS))
SW480 rerep: A quantitative high throughput screen for small molecules that induce DNA re-replication in SW480 colon adenocarcinoma cells; SW480 DNA re-replication, Hoechst DNA content imaging, 48 h; Potency, µM (titrated, usually from 46.1 µM), inactives show at the highest dose re-replication activation, actives largely listed as activators; 340,000 tested, 1.8% active; AID 624297, 2012; note: potency is the fitted concentration of half-maximal effect; % of control where 0% means no effect; nearly all actives have a fitted effect of over 55% in size
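Per well, 250 cells were exposed to pinned compound for 48 hr. Nuclear DNA was visualised with Hoechst (40 min, 37 C) and total object intensity recorded by fluorescence scanning.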
Giardia killer: Small Molecules that selectively kill Giardia lamblia: qHTS. AID 540267, 2011. 340,000 tested, 0.15% active. activity change, % at 7.66 µM, hits read low. Giardia lamblia trophozoite viability; in the data active = activity change below about -80%; inconclusive = between about -30% and that limit;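 note: parasites exposed to compound for two days anaerobically before the ATP read; % is set by controls: 0 for no effect and ±100 for the full control effect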
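Luminescent ATP signal served as the viability read-out, measured 15-30 min after adding ATP detection reagent to trophozoites that had been incubated with compounds for 48 hrs at 37 deg C anaerobically at 100 cells/well.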
MCF10A rereplic: A quantitative high throughput screen for small molecules that induce DNA re-replication in MCF 10a normal breast cells; MCF 10A DNA re-replication, Hoechst nuclear intensity, 48 h; Potency, µM (titrated, usually from 46.1 µM), without a hit: at the top dose activity, positive = re-replication, most hits filed as activators; 350,000 tested, 2.9% active; AID 624296, 2012; note: potency is the fitted concentration of half-maximal effect; % of control where 0% means no effect; nearly all actives have a fitted effect of over 50% in size
uPA generation: qHTS for Inhibitors of Cell Surface uPA Generation; 330,000 tested, 0.31% active; cell surface uPA generation assay, qHTS; Potency, µM (series often up to 38.3 µM), for inactives: at the top dose activity change, negative = inhibition, most hits filed as inhibitors; active = well fitted inhibition curve with a large enough effect; inconclusive = small, poorly fitted or top-dose-only effect; inactive = no such curve, though single readings can be large or run the other way; tested in mouse RAW 264.7 cells; note: potency is the fitted concentration of half-maximal effect; % is set by controls: 0 for no effect and ±100 for the full control effect; nearly all actives have a fitted effect of over 55% in size
* = called active by the depositor; ? = inconclusive; · = no result shown. A selection: hits, their analogues and other compounds. The true share with any hit is near 4.3%. Unless noted, calls come from the whole dose curve; as a rule, active = well fitted activation curve with a large enough effect; inconclusive = small, poorly fitted or top-dose-only effect; inactive = no such curve, though single readings can be large or run the other way.

SMILES	SW480 rerep	Giardia killer	MCF10A rereplic	uPA generation
Cc1ccc(NC(=O)C(NC2CCCc3ccccc32)c2ccccc2)cc1Cl (configuration not stated)	?	-11	1.3µM*	1%
Cc1cccc(CSC2=NCCN2C(=O)c2ccc(S(=O)(=O)N(C)C)cc2)c1	29µM*	4	3%	0%
O=C1Nc2cc(C(=O)NCCCN3CCOCC3)ccc2S/C1=C/c1ccccc1F	?	-2	?	?
O=[N+]([O-])c1cccc(-c2cn3nc(-c4ccccc4)c(-c4ccccc4)nc3n2)c1	5.8µM*	-24	?	17%
CCN(CC)CCN1c2ccccc2Sc2ccccc21	-3%	-12	0%	?
CCOc1cc(CNCCc2ccc(S(N)(=O)=O)cc2)ccc1OCc1ccccc1	?	-1	21µM*	·
COc1ccc(NC(=O)COc2ccc(/C=C/c3cc[n+](C)cc3)cc2OC)cc1	8.2µM*	-18	?	0%
N#Cc1nc(N2CCCCC2)nc(N2CCCCC2)n1	·	-27	·	·
COc1ccc(/C=C/C(=O)NCCc2ccc(OC)c(OC)c2)cc1	2%	19	1%	-8%
COc1ccc2c(c1)c(=O)c(C(=O)c1ccccc1)cn2Cc1ccccc1	16µM*	-17	?	6%
CSc1ccccc1OCc1cc(C(=O)N2CCCC2c2nonc2C)no1 (configuration not stated)	-9%	-15	2%	-1%
CN1CCN(NC(=O)c2cc(-c3ccc(Br)s3)nc3ccccc23)CC1	?	-6	23µM*	6%
Cc1cc(=O)oc2cc(OCC(=O)N3CC(C)OC(C)C3)ccc12 (configuration not stated)	-2%	3	-3%	-4%
COc1ccc(NC(=O)CC(c2ccc(F)cc2)c2ccc(OC(C)C)cc2)cc1 (configuration not stated)	3%	-2	18µM*	-1%
Cc1ccn2cc(CSc3ccccc3)nc2c1	-5%	11	3%	-6%
COc1ccc(N2C(=O)C3C(C2=O)C(C(=O)c2ccc(Cl)cc2)N2CCCC32)cc1 (configuration not stated)	8.2µM*	6	15µM*	-7%
CCCCCCCCCCCC(CC1OC(=O)C1CCCCCC)OC(=O)C(CC(C)C)NC=O (configuration not stated)	13%	·	5.3µM*	·
O=C(OC1CCOC1=O)c1ccccc1C(=O)c1ccc(Cl)c([N+](=O)[O-])c1 (configuration not stated)	?	-5	4.6µM*	-11%
O=C1C(Cc2ccccc2)Nc2ncnc(N3CCc4ccccc4C3)c2N1Cc1ccc(Cl)cc1 (configuration not stated)	?	?	23µM*	?
CC(=O)c1cccc(Nc2c3c(nc4ccccc24)CCC3)c1	5.8µM*	26	?	0.79µM*
O=C(Nc1ccccc1N1CCOCC1)c1cc(=O)[nH]c2ccccc12	1%	6	0%	-25%
Cc1sc(NC(=O)c2ccc(=O)n(C)n2)nc1-c1ccccc1	-87%	14	23µM*	-5%
CC(C)c1ccc(OCc2nc(-c3ccccn3)no2)c(Br)c1	-1%	-7	15µM*	-2%
CC1CCc2c(sc(NC(=O)/C=C/c3cccs3)c2C(=O)O)C1 (configuration not stated)	1%	1	-6%	10µM*
CCN(CC)C(=S)SSC(=S)N(CC)CC	?	-24	15µM*	?
SMILES	SW480 rerep	Giardia killer	MCF10A rereplic	uPA generation
Cn1c(N)c(N=O)c(=O)n(C)c1=S	1%	15	0%	-5%
COc1ccc(-c2oc3cccnc3c2C#CC2(O)CCCCC2)cc1	27%	6	18µM*	-16%
Cc1c(/C=N/NC(=O)c2cccs2)c2ccccc2n1Cc1ccccc1Cl	15µM*	-15	16µM*	0%
C[C@]12c3[nH]c4ccc(Cl)cc4c3CCN1C(=O)[C@@H](CC(=O)NCCN1CCOCC1)C[C@@H]2C(=O)N1CCCCC1	-18%	-1	-8%	-10%
Cc1cccc(C)c1OCC(O)Cn1c2ccccc2c2ccccc21 (configuration not stated)	?	9	21µM*	6%
COc1ccccc1CN(C)CC(=O)Nc1ccccc1-c1ccccc1	1%	8	?	5%
CCOC(=O)C1CCCC12Nc1cccc3cccc(c13)N2 (configuration not stated)	-6%	2	0%	-2%
COc1ccc(-n2sc3ccc(F)cc3c2=O)cc1	9%	-18	?	10µM*
CC(=O)c1ccc(OCCCC(=O)Nc2cc(S(=O)(=O)N(C)C)ccc2C)cc1	16µM*	7	-3%	-3%
COc1cc(C(=O)N/N=C/C2CC=CCC2)cc(OC)c1OC (configuration not stated)	?	12	3.7µM*	-12%
CCOC(=O)c1csc(NC(=O)c2cc(OC)c(OC)c(OC)c2)n1	0.23µM*	-14	?	0%
